The record followed here is PubChem BioAssay (NCATS).

The target in test [1] is Voltage-gated inwardly rectifying potassium channel KCNH2 (Homo sapiens) (UniProt Q12809). Nature of the test: qHTS Assay for Small Molecule Inhibitors of the Human hERG Channel Activity (AID 588834).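 Also: lower thallium flux fluorescence means stronger hERG block; nearly all actives have a fitted effect of over 50% in size.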 Also: potency is read from the fitted curve at half-maximal effect. The gist of the method:
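Thallium serves as surrogate for K+ influx through BacMam-delivered hERG in U2OS cells. Compounds are added for about 10 minutes after dye loading; stimulation buffer then starts flux, monitored kinetically on FDSS.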
(Quantitative high-throughput screening tests each substance at several concentrations.)

Test [2] has as its target Luciferin 4-monooxygenase (Photinus pyralis) (UniProt P08659). In words: Biochemical firefly luciferase enzyme assay for NPC (AID 624030).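 Also: purified P. pyralis luciferase at 10 nM with luciferin and ATP substrate; 0% = DMSO and -100% = full luciferase inhibition by PTC124 control; nearly all actives have a fitted effect of over 70% in size.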 Put shortly: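 Counter-screen for direct inhibition of the luciferase enzyme by approved-drug library compounds, run at 10 nM enzyme in 50 mM Tris acetate (final). Luminescence was read within 5 min of enzyme-buffer addition and normalized to PTC124 versus DMSO (0%).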

The nature of test [3]: S16 Schwann cell viability assay (CellTiter-Glo assay) (AID 624031). Also: nearly all actives have a fitted effect of over 70% in size. Also: potency is read from the fitted curve at half-maximal effect. The gist of the method: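 Native S16 rat Schwann cells, 500-750 cells/well in DMEM with 10% FBS, dosed with compound after overnight culture and incubated 24h at 37 degree Celsius/5% CO2. Viability by CellTiter-Glo luminescence; % activity normalized to no-cell wells and DMSO-treated cells.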
Background: ATP-based viability assays read luminescence as a measure of living cells.

Test [4] in a line: qHTS assay for small molecule agonists of the antioxidant response element (ARE) signaling pathway (AID 651741; active = well fitted activation curve with a large enough effect in the signal ratio; the % refers to the signal ratio; also: potency is read from the fitted curve at half-maximal effect; as to activation: % of control where 0% means no effect). Put shortly:
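Reporter: beta-lactamase under ARE, stably in HepG2. Exposure: 16 h, 37 C, compounds delivered in DMSO by pin tool after 5 h cell preincubation. Readout: FRET substrate fluorescence after 2 h at RT.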

Test [5] in a line: S16 Schwann cell PMP22 intronic element firefly luciferase assay (AID 624032). Also: nearly all actives have a fitted effect of over 30% in size. Also: potency is read from the fitted curve at half-maximal effect. Put shortly: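 Rat S16 Schwann cells stably carrying a PMP22 intronic element-driven Fluc reporter were seeded overnight, then exposed to compounds for 24 h at 37 °C. Luminescence was normalized to PTC124 (positive control) and DMSO (0% activity).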
Test [6] can be described thus: S16 Schwann cell PMP22 intronic element beta-lactamase assay (AID 624044; calls by dose curve;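 also: 0% = DMSO and -100% = potassium clavulanate positive control; nearly all actives have a fitted effect of over 15% in size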). The following applies: S16 rat Schwann cells, PMP22 element beta-lactamase FRET, 24 h; ratio activity, negative = inhibition: at 38.3 µM (top of the series). The gist of the method:
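Beta-lactamase reporter under a PMP22 intronic regulatory element in stable S16 rat Schwann cells; 24 h compound exposure. 460 nm blue signal normalized between DMSO (0%) and potassium clavulanate, with 535 nm FRET tracking viability; curves classed by r2 and response.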

A short description of test [7]: qHTS assay for small molecule activators of the p53 signaling pathway (AID 651743; active = well fitted activation curve with a large enough effect in the signal ratio, not every such curve was filed as active; the % refers to the signal ratio; also: % of control where 0% means no effect). The conditions noted are these: HCT-116 p53RE-bla, beta-lactamase FRET ratio, 16 h; activation: hits give high values. Put shortly: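 Agonist-mode quantitative HTS in HCT-116 cells carrying a p53-response-element beta-lactamase reporter; 16 h compound treatment at 37 C, then FRET substrate loading for 2 h at room temperature and fluorescence read.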

Test [8] has as its target Glutaminase kidney isoform, mitochondrial (Homo sapiens) (UniProt O94925). Nature of the test: qHTS for Inhibitors of Glutaminase (GLS): LOPAC Validation (AID 624146).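 Also: glutamate product detected by oxidase and peroxidase coupled Amplex red fluorescence gain; % is scaled to controls: 0 for no effect and ±100 for the full control effect; nearly all actives have a fitted effect of over 60% in size.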 Put shortly: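 Assay buffer: 45 mM KH2PO4 pH 8.2, 0.02% Tween-20. hKGA acts on L-glutamine (1 mM solution added); product glutamate is reported by an oxidase/peroxidase Amplex Red coupling, with fluorescence taken at baseline and 30 min.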

Test [9] addresses Glucagon-like peptide 1 receptor (Homo sapiens) (UniProt P43220). Nature of the test: qHTS of GLP-1 Receptor Agonists: LOPAC Validation (AID 624148).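 Also: 0% is about no effect; higher luminescence signal means agonism.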 The gist of the method:
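HEK293 cells stably co-expressing a cAMP-responsive luciferase reporter and a hypersensitive GLP-1R were plated 12 h at 37 °C and exposed to compounds for 4-6 hr at 37 °C, 5% CO2. Luminescence was read 12 min after adding detection reagent.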

The nature of test [10]: qHTS of Nrf2 Activators: LOPAC Validation (AID 624149). Also: 0% is about no effect. The gist of the method:
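Luciferase signal from ARE activation, read with Steady-Glo after 30 min at room temperature. Compounds were pin-transferred onto AREc32_Fluc cells (1000/well, OPTI-MEM/5% FBS, seeded overnight) and left 24 hr at 37 deg C.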

Test [11] is described as follows: qHTS assay for small molecule disruptors of the mitochondrial membrane potential - 1 hr assay (AID 651754; calls by dose curve; also: % is scaled to controls: 0 for no effect and ±100 for the full control effect; nearly all actives have a fitted effect of over 35% in size). Put shortly: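 Mitochondrial potential in living HepG2 cells after 1 hr compound treatment at 37C was read with Mito-MPS dye added for a further 30 min. Red aggregate and green monomer fluorescence were measured; loss of potential leaves dye as cytoplasmic monomers.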

Test [12] is described as follows: qHTS assay for small molecule disruptors of the mitochondrial membrane potential - 5 hr assay (AID 651755; calls by dose curve; also: % is scaled to controls: 0 for no effect and ±100 for the full control effect; nearly all actives have a fitted effect of over 40% in size). The gist of the method:
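Seed HepG2 overnight, add compound, incubate 5 hr at 37C and 5% CO2, stain 30 min with Mito-MPS, then measure monomer (490/535 nm) and aggregate (540/590 nm) fluorescence.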

Where “and” joins values, the source holds several entries; their conditions need not be identical. Identical values can stand only once. Unmarked numbers belong to inactive results. Inconclusive results are not listed. Calls of active or inactive are those of the source. Unless noted, calls follow the shape of the dose curve; as a rule, active = well fitted curve in the direction sought with a large enough effect; inconclusive = small, poorly fitted or top-dose-only effect, or another doubt; inactive = no such curve, though single readings can be large; an effect the other way counts as inactive or inconclusive.

Sequence of Voltage-gated inwardly rectifying potassium channel KCNH2 (Homo sapiens) (Q12809 whole entry, looked up): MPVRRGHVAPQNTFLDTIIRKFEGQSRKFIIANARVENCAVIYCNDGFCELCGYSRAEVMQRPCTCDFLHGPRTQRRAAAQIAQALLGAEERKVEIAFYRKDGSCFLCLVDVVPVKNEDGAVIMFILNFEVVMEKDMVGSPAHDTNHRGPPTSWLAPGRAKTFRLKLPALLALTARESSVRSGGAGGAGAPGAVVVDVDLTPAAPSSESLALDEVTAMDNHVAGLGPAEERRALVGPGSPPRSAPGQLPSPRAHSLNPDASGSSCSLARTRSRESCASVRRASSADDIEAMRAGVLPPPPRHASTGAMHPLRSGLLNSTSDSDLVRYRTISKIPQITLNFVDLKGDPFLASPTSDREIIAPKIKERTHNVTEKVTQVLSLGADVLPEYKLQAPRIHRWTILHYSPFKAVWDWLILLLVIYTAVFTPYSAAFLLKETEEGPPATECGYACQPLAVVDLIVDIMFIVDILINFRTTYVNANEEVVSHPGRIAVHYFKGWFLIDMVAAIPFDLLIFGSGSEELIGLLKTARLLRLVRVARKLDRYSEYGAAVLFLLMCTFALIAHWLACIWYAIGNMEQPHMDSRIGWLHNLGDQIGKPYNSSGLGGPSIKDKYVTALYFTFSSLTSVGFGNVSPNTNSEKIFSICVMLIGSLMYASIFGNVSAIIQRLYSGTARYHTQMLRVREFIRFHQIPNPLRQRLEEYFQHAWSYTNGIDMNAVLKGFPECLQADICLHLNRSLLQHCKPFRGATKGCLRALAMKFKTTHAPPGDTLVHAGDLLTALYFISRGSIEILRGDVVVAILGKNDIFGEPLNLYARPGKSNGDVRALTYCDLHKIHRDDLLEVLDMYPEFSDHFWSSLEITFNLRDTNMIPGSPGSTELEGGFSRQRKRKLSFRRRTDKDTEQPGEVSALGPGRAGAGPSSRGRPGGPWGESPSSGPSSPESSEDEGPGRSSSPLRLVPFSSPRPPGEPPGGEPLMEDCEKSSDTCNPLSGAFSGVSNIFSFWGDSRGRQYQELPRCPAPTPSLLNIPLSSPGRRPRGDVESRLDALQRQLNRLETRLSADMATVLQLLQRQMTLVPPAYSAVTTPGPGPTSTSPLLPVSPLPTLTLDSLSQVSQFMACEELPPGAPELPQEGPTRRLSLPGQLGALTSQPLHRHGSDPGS
Sequence of Luciferin 4-monooxygenase (Photinus pyralis) (P08659 whole entry, looked up): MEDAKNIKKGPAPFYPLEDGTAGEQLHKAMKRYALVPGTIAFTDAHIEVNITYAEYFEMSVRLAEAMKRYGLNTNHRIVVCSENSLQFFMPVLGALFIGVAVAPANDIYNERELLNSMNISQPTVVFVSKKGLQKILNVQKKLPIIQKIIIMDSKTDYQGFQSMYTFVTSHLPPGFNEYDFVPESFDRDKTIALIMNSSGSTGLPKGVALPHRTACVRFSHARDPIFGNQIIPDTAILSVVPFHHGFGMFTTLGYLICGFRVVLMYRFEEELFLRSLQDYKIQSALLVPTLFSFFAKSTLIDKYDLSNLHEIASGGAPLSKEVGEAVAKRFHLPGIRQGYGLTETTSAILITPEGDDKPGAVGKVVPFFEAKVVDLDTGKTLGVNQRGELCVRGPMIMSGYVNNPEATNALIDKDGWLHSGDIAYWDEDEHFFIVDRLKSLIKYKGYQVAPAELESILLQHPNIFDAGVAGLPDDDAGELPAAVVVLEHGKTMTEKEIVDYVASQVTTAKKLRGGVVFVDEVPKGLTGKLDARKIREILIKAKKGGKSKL
Sequence of Glucagon-like peptide 1 receptor (Homo sapiens) (P43220 whole entry, looked up): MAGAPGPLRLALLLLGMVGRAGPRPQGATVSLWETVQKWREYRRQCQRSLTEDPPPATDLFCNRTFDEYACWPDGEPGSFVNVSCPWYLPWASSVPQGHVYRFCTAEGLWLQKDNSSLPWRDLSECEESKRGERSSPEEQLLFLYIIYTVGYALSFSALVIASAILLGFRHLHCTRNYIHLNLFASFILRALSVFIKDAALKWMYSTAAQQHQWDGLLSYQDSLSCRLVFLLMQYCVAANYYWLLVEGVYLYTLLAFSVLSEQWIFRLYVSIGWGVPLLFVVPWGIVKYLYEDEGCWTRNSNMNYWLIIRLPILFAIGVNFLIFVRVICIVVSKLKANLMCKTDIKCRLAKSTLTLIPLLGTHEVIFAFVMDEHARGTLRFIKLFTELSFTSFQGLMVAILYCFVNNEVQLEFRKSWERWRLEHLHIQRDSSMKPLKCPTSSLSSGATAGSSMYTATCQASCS
Sequence of Glutaminase kidney isoform, mitochondrial (Homo sapiens) (O94925 whole entry, looked up, canonical isoform): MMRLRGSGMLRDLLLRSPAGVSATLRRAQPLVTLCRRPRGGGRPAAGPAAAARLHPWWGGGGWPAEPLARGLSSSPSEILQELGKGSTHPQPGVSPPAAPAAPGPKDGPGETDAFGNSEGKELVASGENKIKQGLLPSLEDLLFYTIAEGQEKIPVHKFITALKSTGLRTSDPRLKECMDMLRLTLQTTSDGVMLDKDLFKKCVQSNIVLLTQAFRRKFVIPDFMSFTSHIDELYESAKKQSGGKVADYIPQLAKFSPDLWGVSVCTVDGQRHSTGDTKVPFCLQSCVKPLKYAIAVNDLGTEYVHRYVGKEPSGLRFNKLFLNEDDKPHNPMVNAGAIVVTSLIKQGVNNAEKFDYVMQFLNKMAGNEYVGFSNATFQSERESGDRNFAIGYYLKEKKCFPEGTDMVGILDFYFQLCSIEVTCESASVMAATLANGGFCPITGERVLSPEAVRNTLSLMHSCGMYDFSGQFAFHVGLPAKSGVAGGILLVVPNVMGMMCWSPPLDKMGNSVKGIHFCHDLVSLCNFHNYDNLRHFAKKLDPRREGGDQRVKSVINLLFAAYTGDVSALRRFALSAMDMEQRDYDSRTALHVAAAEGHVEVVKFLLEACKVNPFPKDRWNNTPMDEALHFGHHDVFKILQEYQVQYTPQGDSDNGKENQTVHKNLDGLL

Regarding `C=C(CC)C(=O)c1ccc(OCC(=O)O)c(Cl)c1Cl`, the Potency entry in test [1], in [2] and in test [3] was “inactive” each time. Further, the Potency in [4] is 2.37 µM (active).

As for `CN(C)CCCOc1nn(Cc2ccccc2)c2ccccc12`, in test [1], the Potency is 5.01 µM (active). Besides, the Potency result in [2], in test [3], in test [5] and in [6] was “inactive” throughout.

On to `C=CCc1ccc(O)c(OC)c1`, for which the Potency result in [1], in test [2], in test [3] and in test [4] was “inactive” in each case. In addition, the activation in [7] is 0.303% and -4.38%.

Take `N[C@H](Cc1c[nH]c2ccccc12)C(=O)O`: the Potency entry in [1], in [2], in test [3] and in test [6] was “inactive” in each case.

As to `CC(=O)Nc1c(I)cc(I)c(C(=O)O)c1I`, the Potency result in test [1], in test [2], in test [3] and in test [6] was “inactive” throughout.

Turning to `CCOC(=O)/C=C(C)/C=C/C=C(C)/C=C/c1c(C)cc(OC)c(C)c1C`, the Potency entry in test [1], in test [2], in [3] and in [6] was “inactive” throughout.

Consider `CCCn1c(=O)[nH]c(=O)c2[nH]cnc21`, for which the Potency entry in test [1], in [2], in [3], in test [5], in [6] and in test [8] was “inactive” throughout. Also, in test [10], the Potency result is “inactive”. Also, the call in test [9] was inactive.

`O=C1CCC(c2ccc(-n3ccnc3)cc2)=NN1`: the Potency entry in [1], in test [2], in test [3], in test [5], in [6] and in [8] was “inactive” throughout. The Potency entry in [10] is “inactive”. The result in test [9] was inactive.

Consider `CCOc1ccc2nc3cc(N)ccc3c(N)c2c1`, for which the Potency entry in [1], in [2] and in test [6] was “inactive” in each case. Also, the Potency in [3] is 12.8 µM (active).

For the compound `C[C@H]1C[C@H]2[C@@H]3CCC4=CC(=O)C=C[C@]4(C)[C@@]3(Cl)[C@@H](O)C[C@]2(C)[C@@]1(O)C(=O)CO`, the Potency result in test [1], in test [2], in test [3] and in test [5] was “inactive” each time. Moreover, in test [7], the activation is -5.8%.

Consider `Oc1c(I)cc(I)c2cccnc12`, for which the Potency result in test [1] and in [2] was “inactive” in each case. In [5], the Potency is 8.09 µM (active).

On to `CC(O)C(=O)O` (stereo not drawn), for which the Potency result in test [1], in [2], in test [3], in test [5], in test [6] and in [4] was “inactive” each time. The Potency entry in test [11] and in test [12] was “inactive” throughout. For the same compound, in test [7], the activation was -0.0251%.

Turning to `CCCCCCCCCCCCCCNCCO`, the Potency entry in test [1], in test [2], in [3] and in test [6] was “inactive” throughout.

Take `N[C@H](CO)C(=O)O`: the Potency result in test [1], in test [2], in [3], in [5], in [8] and in test [10] was “inactive” throughout. For the same compound, the compound was called inactive in test [9].

As for `O=C1[C@H]2CCCC[C@H]2C(=O)N1CCCCN1CCN(c2nsc3ccccc23)CC1`, the Potency is 5.01 µM (active) in test [1] and 32.2 µM (active) in test [3]. In addition, the Potency entry in test [2] and in test [6] was “inactive” throughout.
